Hit rate of the full screen: of about 320,000 compounds, about 8,000 (2.5%) were called active. No stated cut-off is given here; in the data, active means activation above about 47%; inactive means the rest. This excerpt belongs to a sample that is enriched for actives.
molecular target: Aryl hydrocarbon receptor (Homo sapiens) (UniProt P35869); assay: AHR activators, primary screen, cell-based, luminescence, luciferase reporter, human (AID 2796); conditions: AHR-responsive luciferase reporter cells, at 5 µM, stronger effect = higher value;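 further: 0% = vehicle wells and 100% = reference agonist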
Sequence (P35869 whole entry, looked up): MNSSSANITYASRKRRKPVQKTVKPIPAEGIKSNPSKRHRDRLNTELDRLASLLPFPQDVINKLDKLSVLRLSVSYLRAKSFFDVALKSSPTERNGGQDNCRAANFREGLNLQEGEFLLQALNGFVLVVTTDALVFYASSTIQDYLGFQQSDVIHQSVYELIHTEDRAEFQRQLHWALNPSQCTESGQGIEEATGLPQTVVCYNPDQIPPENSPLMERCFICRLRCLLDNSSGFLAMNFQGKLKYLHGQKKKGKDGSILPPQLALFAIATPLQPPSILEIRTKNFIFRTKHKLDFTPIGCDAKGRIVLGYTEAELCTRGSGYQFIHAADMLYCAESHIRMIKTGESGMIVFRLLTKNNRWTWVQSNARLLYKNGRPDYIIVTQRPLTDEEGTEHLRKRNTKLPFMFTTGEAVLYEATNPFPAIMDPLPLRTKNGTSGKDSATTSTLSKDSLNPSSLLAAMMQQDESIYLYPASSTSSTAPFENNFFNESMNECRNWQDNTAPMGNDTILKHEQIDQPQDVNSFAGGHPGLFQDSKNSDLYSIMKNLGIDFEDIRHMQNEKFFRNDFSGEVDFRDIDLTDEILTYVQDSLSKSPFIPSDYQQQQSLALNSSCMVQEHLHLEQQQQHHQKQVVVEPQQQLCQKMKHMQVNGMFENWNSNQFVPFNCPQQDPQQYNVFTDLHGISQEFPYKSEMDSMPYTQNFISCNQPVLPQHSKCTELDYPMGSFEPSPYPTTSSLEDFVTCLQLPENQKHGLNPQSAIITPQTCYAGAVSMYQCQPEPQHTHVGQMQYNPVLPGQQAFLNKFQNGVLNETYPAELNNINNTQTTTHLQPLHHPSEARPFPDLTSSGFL

| Compound | activation |
| --- | --- |
| O=C(O)c1cccc(NC(=S)N/N=C/c2c[nH]c3ccccc23)c1 | 22% (inactive) |
| S=c1[nH]nc(-c2ccncc2)n1/N=C/c1ccccc1Cl | 4.63% (inactive) |
| CC(Nc1nc(C(F)(F)F)nc2ccccc12)c1cccs1 (stereo not drawn) | 0.19% (inactive) |
| COc1ccccc1CCNC(=O)CN1C(=O)NC2(CCCC2)C1=O | -2.06% (inactive) |
| COc1ccc(OCc2cc(C(=O)N3CCCC3)no2)c2ccccc12 | 50.9% (active) |
| Cc1cc2ncn(CCCCOc3ccccc3)c2cc1C | -0.22% (inactive) |
| CCCC(=O)Nc1nnc(CC(=O)OCC)s1 | 3.91% (inactive) |
| N#CCSc1nc2ccc(N3CCOCC3)cc2c(=O)n1CCc1ccccc1 | 1.4% (inactive) |
| COCc1c(C(=O)OCC(=O)Nc2ccc(OC(F)F)cc2)oc2ccccc12 | -0.02% (inactive) |
| CCOC(=O)c1c(S(=O)(=O)Nc2cccc(Cl)c2)c(C)n(C)c1C | 21.5% (inactive) |
| CC1C(=O)Nc2ccccc2N1C(=O)c1ccc(F)cc1F (stereo not drawn) | 3.47% (inactive) |
| Nc1nonc1-c1noc(-c2ccc(Br)o2)n1 | 14.2% (inactive) |
| O=C(Nc1ccccc1)c1ccc2nsnc2c1 | 60.2% (active) |
| NS(=O)(=O)c1cccc(NC(=O)CN2CCCc3ccccc32)c1 | 3.96% (inactive) |
| COc1ccc2ccccc2c1/C=N/NC(=O)c1cc(C)[nH]n1 | 39% (inactive) |
| Cc1ccccc1N1CCN(C2CCCN(C(=O)c3cn4c(C)cccc4n3)C2)CC1 (stereo not drawn) | 1.46% (inactive) |
| Cc1c(C(=O)OCC(=O)N2CCCC2=O)oc2ccccc12 | 1.38% (inactive) |
| CCCCn1c(SCC(=O)N2CCOCC2)nc2c1c(=O)n(C)c(=O)n2C | 0.02% (inactive) |
| Cn1c(=O)n(C)c2cc(/C=N/NC(=O)c3cccc(Br)c3)ccc21 | 31.6% (inactive) |
| Nc1nc(O)c(CC(=O)O)s1 | 1.52% (inactive) |
| CCn1c(=O)c(C(=O)NCc2ccc3c(c2)OCO3)c(O)c2ccccc21 | 1.55% (inactive) |
| CC(OC(=O)CN1C(=O)c2ccccc2C1=O)C(=O)c1ccccc1 (stereo not drawn) | 0.4% (inactive) |
| O=C(c1cc(C(=O)N2CCN(c3ccc(F)cc3)CC2)cc([N+](=O)[O-])c1)N1CCN(c2ccc(F)cc2)CC1 | 3.86% (inactive) |
| O=C(O)CCCn1cc(NC(=O)COc2cccc(Cl)c2)cn1 | -1.62% (inactive) |

| Compound | activation |
| --- | --- |
| COc1cccc(/C(C)=N/Nc2ncc(Cl)cc2Cl)c1 | 53.5% (active) |
| CC1(C)C(C=C(Cl)Cl)C1C(=O)NC(O)C(=O)c1ccccc1 (stereo not drawn) | -1.26% (inactive) |
| CCOC(=O)c1ccc(NC(=O)c2ccc(NC(=O)C3CCCO3)cc2)cc1 (stereo not drawn) | 3.91% (inactive) |
| CCCOc1ccccc1-c1nc(SCCC(=O)O)n[nH]1 | 10.6% (inactive) |
| O=C(Nc1ccncc1)c1ccc(Cl)c([N+](=O)[O-])c1 | 0.64% (inactive) |
| CCOc1cc(/C=C(\C#N)c2nc(-c3cccs3)c(NC(C)=O)s2)ccc1O | 8.05% (inactive) |
| COc1ccc(N(C(=O)CNC(=O)c2ccco2)C(C(=O)NCC2CCCO2)c2ccccc2)cc1Cl (stereo not drawn) | -0.46% (inactive) |
| Cc1nc(COc2cc3oc(=O)cc(C)c3cc2Cl)cs1 | 48.1% (active) |
| CCOc1cc(-c2cc(-c3ccc(OC)cc3)nc(N)c2C#N)ccc1O | 0.62% (inactive) |
| CC(C)N(Cc1nc(-c2ccc3c(c2)OCO3)no1)CC1CCC(=O)N1 (stereo not drawn) | 16.6% (inactive) |
| O=C(NC(=S)N1CCN(Cc2ccccc2)CC1)c1ccccc1 | 2.61% (inactive) |
| COc1cc(C(=O)NCc2nnc(SCC(=O)Nc3nc4ccc(C)cc4s3)o2)cc(OC)c1OC | -5.66% (inactive) |
| CCc1ccc(NC(=O)c2ccc(Cn3cc([N+](=O)[O-])cn3)cc2)cc1 | 3.58% (inactive) |
| CCN(CC)c1ccc(C(=O)N/N=C/c2ccc(N3CCOCC3)cc2)cc1 | 19% (inactive) |
| CCOC(=O)c1c(C2CC2)csc1NC(=O)CSCc1c(C)noc1C | 74.2% (active) |
| Cc1ccc(C)c(NC(=O)C(OC(=O)c2ccc(C)s2)c2ccccc2)c1 (stereo not drawn) | 29.4% (inactive) |
| CC1CCCCC1NCC(=O)Nc1ccccc1C(=O)Nc1ccccc1 (stereo not drawn) | -0.06% (inactive) |
| CN(C(=O)Cn1nnc(-c2ccc(F)cc2)n1)C1CCS(=O)(=O)C1 (stereo not drawn) | -0.41% (inactive) |
| Cc1ccc2nc(-c3ccncc3)cc(C(=O)Nc3ccc4c(c3)OCCO4)c2c1 | 5.93% (inactive) |
| CC(C)CC(=O)c1c[nH]c(C(=O)NCc2ccccc2)c1 | 5.43% (inactive) |
| CCCn1c(=N)n(CC(=O)c2ccc(Cl)c(Cl)c2)c2ccccc21 | 66.2% (active) |
| CCCOc1ccc(Cn2ccnc2)cc1[N+](=O)[O-] | 59.2% (active) |
| O=c1c2cc(-c3ccccc3)sc2nc2n1N=C(c1cccs1)CS2 | 58.8% (active) |
| O=S(=O)(Cc1ccccc1)c1nc2ccccc2n1Cc1ccccn1 | -1.4% (inactive) |

| Compound | activation |
| --- | --- |
| COc1ccccc1C(=O)Nn1c(-c2cccs2)nc2ccccc2c1=O | 13.9% (inactive) |
| COc1ccc2oc(-c3cccc(NC(=O)CSc4ccc(Cl)cc4)c3)nc2c1 | 28.6% (inactive) |
| Cc1ccc(-n2c(SCC(=O)NCCC3=CCCCC3)nc3n[nH]c(C)c3c2=N)cc1Cl | 24.8% (inactive) |
| CCc1ccc(NC(=O)CS(=O)CC(=O)N2CCN(c3ccccc3F)CC2)cc1 (stereo not drawn) | -1.39% (inactive) |
| CC(C)[C@H](NC(=O)N1c2ccccc2NC(=O)[C@@H]1C(C)C)C(=O)N[C@H](C(=O)O)c1ccccc1 | 0.48% (inactive) |
| CCC(C)(C)NC(=O)/C=C/c1cc(OC)c(OC)c(S(=O)(=O)N2CCc3ccccc32)c1 | 5.39% (inactive) |
| COc1ccc2ccn(C)c2c1 | 5.22% (inactive) |
| O=S(=O)(NCCSc1ccccn1)c1ccc(Cl)cc1 | 0.03% (inactive) |
| COCCNC(=S)N(CCc1c(C)[nH]c2ccc(C)cc12)Cc1cccnc1 | 20.1% (inactive) |
| COC(=O)c1ccc(/C=C/c2c(-c3ccc(OC)cc3)sc3ccccc23)cc1 | 51.7% (active) |
| O=C(CSc1cccc2cccnc12)N/N=C/c1cccnc1 | 150% (active) |
| CN1C(=O)/C(=C\c2cc(Br)cs2)c2ccccc21 | 62.1% (active) |
| CC(C)(C)OC(=O)C[C@@H]1C/C=C\C[C@@H](CC(=O)NCCO)C(=O)N[C@H](Cc2c[nH]c3ccccc23)COC1=O | 0.32% (inactive) |
| CN(C)c1ccc(NC(=O)CN2C3CCCC2CC(NC(=O)c2ccccc2)C3)cc1 (stereo not drawn) | 7.23% (inactive) |
| COc1cc(NC(=O)c2ccc(-c3csc(C)n3)cc2)c(OC)cc1Cl | 98.4% (active) |
| CN(C)/C=C1/Nc2ccccc2C1=O | 33.7% (inactive) |
| CCOC(=O)C1CCN(S(=O)(=O)c2c(C)noc2C)CC1 | -0.3% (inactive) |
| CCOP(=O)(OCC)C(Nc1ccc([N+](=O)[O-])cc1)c1ccc(Cl)cc1 (stereo not drawn) | 0.69% (inactive) |
| CCCCNC(=O)C1CCCN(S(=O)(=O)c2ccc(S(=O)(=O)NCC(C)C)cc2)C1 (stereo not drawn) | -3.28% (inactive) |
| CC1CCN(Cc2nc(-c3ccc(Cl)cc3)no2)CC1 | -0.15% (inactive) |
| CCCN(C(=O)CSc1nnc(N)s1)c1c(N)n(Cc2ccccc2)c(=O)[nH]c1=O | 0.7% (inactive) |
| CC(=O)Nc1cccc(-c2nc3ccccc3s2)c1C | -9.79% (inactive) |
| Cc1ccc(S(=O)(=O)N2CCOCC2)cc1NC(=O)COC(=O)c1cnccn1 | 0.82% (inactive) |
| O=c1c(-c2ccc(Cl)cc2)[n+]([O-])c2ccccc2n1OCc1nc2ccccc2[nH]1 | 24.5% (inactive) |

| Compound | activation |
| --- | --- |
| O=C(/C=C/c1ccccc1)N/C(=C/c1ccccc1)C(=O)Nc1ccccc1O | 74.4% (active) |
| COc1ccc(S(=O)(=O)N2CCC(C(=O)N3CCCC3)CC2)cc1C | -0.5% (inactive) |
| O=S(=O)(NC1CC1)c1ccc2c3c(cccc13)CC2 | 1.23% (inactive) |
| Cc1cccc(/C=N/NC(=O)CNc2cccc3ccccc23)n1 | 46% (inactive) |
| Cc1ccc(C(=O)NC(=S)NCc2cccnc2)cc1 | 70.4% (active) |
| COc1ccc(N2CC(C(=O)NCCN3C(=O)S/C(=C\c4cccnc4)C3=O)CC2=O)c(OC)c1 (stereo not drawn) | -0.14% (inactive) |
| CC(C)CC(=O)NC(=S)Nc1ccc(F)cc1F | -1.68% (inactive) |
| CCSc1nnc(-c2cc3c(s2)-c2ccccc2CC3)o1 | 62.1% (active) |
| FC(F)(F)C1CCCN(c2nsc3ccccc23)C1 (stereo not drawn) | 16.6% (inactive) |
| O=C(NCCc1ccc(Cl)cc1Cl)c1cc([N+](=O)[O-])c[nH]c1=O | 6.38% (inactive) |
| C(=N/Nc1cc(N2CCOCC2)nc(N2CCOCC2)n1)/c1ccccc1 | -0.44% (inactive) |
| CCN(CC(=O)Nc1ccccc1C(F)(F)F)C(=O)C1CCN(C(=O)Nc2ccccc2)CC1 | 0.13% (inactive) |
| CCN(CC)CC1(O)CCN(C(=O)c2ccc(Cl)c(Cl)c2)CC1 | 10.4% (inactive) |
| CCOC(=O)c1[nH]c2ccc(OC)cc2c1NC(=O)CCN1CCN(Cc2ccccc2)CC1 | 4.33% (inactive) |
| CCCCN(CC(=O)NC(C)(C)C)C(=O)C(=O)Nc1ccc2c(c1)OCCO2 | 7.49% (inactive) |
| Brc1ccc(C2=CC(c3ccco3)n3ncnc3N2)cc1 (stereo not drawn) | 95.6% (active) |
| Cc1ccccc1Nc1nc(-c2cccnc2)cs1 | 2.23% (inactive) |
| O=C(COc1ccc(Br)cc1F)NCC1(N2CCCCC2)CCCCC1 | -0.81% (inactive) |
| Cc1noc(C)c1NC(=O)Nc1ccc2c(c1)C(=O)N([C@H](C)CO)C[C@H](C)[C@@H](CN(C)C(=O)Nc1ccc(C(F)(F)F)cc1)O2 | 3.05% (inactive) |
| COC(=O)c1oc2ccc(Br)cc2c1NC(C)=O | 1.12% (inactive) |
| CCOc1cc2[nH]c(=S)n(CCN3CCCCC3C)c(=O)c2cc1OCC (stereo not drawn) | 7.8% (inactive) |

— PubChem BioAssay AID2796 (The Scripps Research Institute Molecular Screening Center, 2010)
